In the supplement of paper PMC7411054:
Where a name gives a salt, the structure may show the parent alone.

How the values were obtained:
Details in all cases: treatment time: 24 h
[1] = system: A549-ACTB-RAB5A; test: lowest phenotypically active concentration; higher = less potent
Summary of the method: (§1)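 Live-cell features were measured per well and normalised to solvent control wells after fifteen gene-edited A549, HepG2 and WPMY1 reporter lines had been treated for 24 h at 0.3, 1, 3 or 9 µM in four wells each. A condition was deviating when ≥3 of 4 wells sat beyond the 95th percentile of control Euclidean distances. It was reproducible when the median replicate Pearson correlation exceeded the 95th percentile of non-replicates. Phenotypic activity demanded both.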

[2] = system: A549-CANX-COX4; test: as above
Summary of the method: as §1

[3] = system: A549-GM130-SQSTM1; test: as above
Summary of the method: as §1

[4] = system: A549-TP53BP1-CLTA; test: as above
Summary of the method: as §1

[5] = system: A549-TUBA1B-RELA; test: as above
Summary of the method: as §1

[6] = system: A549-ACTB-RAB5A; test: phenotypically active (imaging signature differs from DMSO and reproducible) at any of 0.3-9 uM (binary (1 = active, 0 = inactive)); higher = active
Summary of the method: as §1

[7] = system: A549-CANX-COX4; test: as above
Summary of the method: as §1

[8] = system: A549-GM130-SQSTM1; test: as above
Summary of the method: as §1

[9] = system: A549-TP53BP1-CLTA; test: as above
Summary of the method: as §1

[10] = system: A549-TUBA1B-RELA; test: as above
Summary of the method: as §1

[11] = system: HepG2-ACTB-RAB5A; test: as above
Summary of the method: as §1

[12] = system: HepG2-CANX-COX4; test: as above
Summary of the method: as §1

[13] = system: HepG2-GM130-SQSTM1; test: as above
Summary of the method: as §1

[14] = system: HepG2-TP53BP1-CLTA; test: as above
Summary of the method: as §1

[15] = system: HepG2-TUBA1B-RELA; test: as above
Summary of the method: as §1

[16] = system: WPMY1-ACTB-RAB5A; test: as above
Summary of the method: as §1

[17] = system: WPMY1-CANX-COX4; test: as above
Summary of the method: as §1

[18] = system: WPMY1-GM130-SQSTM1; test: as above
Summary of the method: as §1

[19] = system: WPMY1-TP53BP1-CLTA; test: as above
Summary of the method: as §1

[20] = system: WPMY1-TUBA1B-RELA; test: as above
Summary of the method: as §1

SMILES	lowest phenotypically active concentration [1] [µM]	lowest phenotypically active concentration [2] [µM]	lowest phenotypically active concentration [3] [µM]	lowest phenotypically active concentration [4] [µM]	lowest phenotypically active concentration [5] [µM]	phenotypically active [6]	phenotypically active [7]	phenotypically active [8]	phenotypically active [9]	phenotypically active [10]	phenotypically active [11]	phenotypically active [12]	phenotypically active [13]	phenotypically active [14]	phenotypically active [15]	phenotypically active [16]	phenotypically active [17]	phenotypically active [18]	phenotypically active [19]	phenotypically active [20]
CCOC(=O)CCNc1cc(N2CCc3ccccc3CC2)nc(-c2ccccn2)n1	3	9	9	3	3	1 (active)	1 (active)	1 (active)	1 (active)	1 (active)	1 (active)	1 (active)	1 (active)	1 (active)	1 (active)	1 (active)	1 (active)	1 (active)	1 (active)	1 (active)
CCCC1(CCC)CCC2(CCN(CCCN(CC)CC)C2)CC1 [Atiprimod dihydrochloride]	≤ 0.3	3	≤ 0.3	1	≤ 0.3	1 (active)	1 (active)	1 (active)	1 (active)	1 (active)	1 (active)	1 (active)	1 (active)	1 (active)	1 (active)	1 (active)	1 (active)	1 (active)	1 (active)	1 (active)
Cc1nc(Nc2ncc(C(=O)Nc3c(C)cccc3Cl)s2)cc(N2CCN(CCO)CC2)n1 [dasatinib]	≤ 0.3	≤ 0.3	≤ 0.3	≤ 0.3	1	1 (active)	1 (active)	1 (active)	1 (active)	1 (active)	1 (active)	1 (active)	1 (active)	1 (active)	1 (active)	1 (active)	1 (active)	1 (active)	1 (active)	1 (active)
c1ccc2c(c1)Cc1c(Nc3ccc4c(c3)OCCO4)n[nH]c1-2	3	3	3	3	3	1 (active)	1 (active)	1 (active)	1 (active)	1 (active)	1 (active)	1 (active)	1 (active)	1 (active)	1 (active)	1 (active)	1 (active)	1 (active)	1 (active)	1 (active)
CC(C)(N)c1cc(C(=O)N[C@@H]2CCc3ccc(OC4=C5CCC(=O)N=C5NC=C4)cc3C2)cc(C(F)(F)F)c1 [ML 786 dihydrochloride]	1	1	1	3	1	1 (active)	1 (active)	1 (active)	1 (active)	1 (active)	1 (active)	1 (active)	1 (active)	1 (active)	1 (active)	1 (active)	1 (active)	1 (active)	1 (active)	1 (active)
CN(C)c1ccc(C(=O)NCCCCCCC(=O)NO)cc1	≤ 0.3	≤ 0.3	1	≤ 0.3	≤ 0.3	1 (active)	1 (active)	1 (active)	1 (active)	1 (active)	1 (active)	1 (active)	1 (active)	1 (active)	1 (active)	1 (active)	1 (active)	1 (active)	1 (active)	1 (active)
C=CC(=O)Nc1cccc(CN2C(=O)N(c3c(Cl)c(OC)cc(OC)c3Cl)Cc3cnc(NCCCCN(CC)CC)nc32)c1 [FIIN 1 hydrochloride]	≤ 0.3	3	≤ 0.3	3	1	1 (active)	1 (active)	1 (active)	1 (active)	1 (active)	1 (active)	1 (active)	1 (active)	1 (active)	1 (active)	1 (active)	1 (active)	1 (active)	1 (active)	1 (active)
